From PubChem
Hits are enriched below; roughly 18% of the tested compounds scored in any of these assays.
DT40 TDP1 CPT: growth inhibition of DT40 Tdp1-/-;hTDP1 cells with camptothecin (screen for TDP1 inhibitors); chicken DT40 Tdp1-/-;hTDP1 cells + 20 nM CPT, ATP luminescence, 48 h; Potency, µM (top dose mostly 46.2 µM), for inactives: at the highest dose activity change, negative = growth inhibition, usual class: inhibitors; 420,000 tested, 12% active; AID 686979; further: nearly all actives have a fitted effect of over 55% in size
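Chicken DT40 Tdp1-/- cells stably complemented with human TDP1 were seeded at 400 cells/well in medium containing 20 nM camptothecin, exposed to pin-transferred compounds, and grown at 37 °C for at least 48 hr. Viability was read as ATP luminescence.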
VDR inh: inhibitors of human vitamin D receptor; P11473; VDR-SRC2-3 peptide fluorescence polarization, 2 h; Potency, µM, inactives show max response, negative = inhibition, most hits filed as inhibitors; 400,000 tested, 0.93% active; AID 504847
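Measured by FP: displacement of SRC2-3 coactivator peptide from VDR by library compounds, following a two-hour ambient incubation.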
GCN5L2 inh: GCN5L2 (KAT2A) acetyltransferase inhibition. Q92830. GCN5L2 HAT assay, ThioGlo1 CoA-SH fluorescence. Potency, µM (series often up to 58.9 µM), for the others: at the highest dose activity change, negative = inhibition, hits mostly inhibitors. 390,000 tested, 0.21% active. AID 504327
Target sequence (Q92830 whole entry, looked up): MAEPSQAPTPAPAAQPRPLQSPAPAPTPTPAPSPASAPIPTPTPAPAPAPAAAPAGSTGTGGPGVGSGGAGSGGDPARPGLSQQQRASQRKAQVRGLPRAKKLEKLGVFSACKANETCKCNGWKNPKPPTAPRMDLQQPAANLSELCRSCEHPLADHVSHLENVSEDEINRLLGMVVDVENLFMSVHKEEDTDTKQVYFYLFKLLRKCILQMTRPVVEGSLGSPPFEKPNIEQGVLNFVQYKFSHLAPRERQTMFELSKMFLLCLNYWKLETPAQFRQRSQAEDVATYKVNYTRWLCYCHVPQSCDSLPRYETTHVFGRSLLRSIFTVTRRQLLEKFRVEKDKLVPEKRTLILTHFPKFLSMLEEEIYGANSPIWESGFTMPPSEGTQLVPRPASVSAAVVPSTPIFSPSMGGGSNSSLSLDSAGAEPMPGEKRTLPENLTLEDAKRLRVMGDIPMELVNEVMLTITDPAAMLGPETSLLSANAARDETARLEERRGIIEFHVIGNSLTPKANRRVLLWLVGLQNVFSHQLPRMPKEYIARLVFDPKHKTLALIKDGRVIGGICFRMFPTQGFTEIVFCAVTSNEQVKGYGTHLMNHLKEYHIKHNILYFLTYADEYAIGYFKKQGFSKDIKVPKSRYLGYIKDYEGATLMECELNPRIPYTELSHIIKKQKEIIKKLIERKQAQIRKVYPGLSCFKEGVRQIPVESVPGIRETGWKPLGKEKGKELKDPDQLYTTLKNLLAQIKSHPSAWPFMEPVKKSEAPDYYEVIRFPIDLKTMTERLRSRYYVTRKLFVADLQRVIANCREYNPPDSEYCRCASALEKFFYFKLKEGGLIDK
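Free CoA generated was detected with ThioGlo1 (50uM) fluorescence at Ex340nm/Em540nm, read immediately and after 20 min at room temperature. Enzyme, 20 nM in HEPES pH 7.5 buffer, saw compounds 15 min before adding 75uM H3(1-25) peptide and 70uM acetyl-CoA.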
TDP1 block: TDP1 (human) enzyme inhibition; Q9NUW8; recombinant TDP1, AlphaScreen DNA substrate cleavage; Potency, µM (doses to about 130 µM), for inactives: at the highest dose activity change, negative = inhibition, actives largely listed as inhibitors; 350,000 tested, 0.28% active; AID 485290; further: nearly all actives have a fitted effect of over 40% in size
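AlphaScreen read-out: signal falls as enzyme removes the 3' tyrosine-FITC from a 5'-biotinylated DNA oligo (15 nM, 5 min, RT). Enzyme was E. coli-made recombinant Tdp1 at 1 nM, exposed to compound for 15 min beforehand; beads 10 ug/ml, 10 min.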
PLK1 PBD block: blocks phosphopeptide binding to human PLK1 polo-box domain; P53350; Plk1 PBD binding of FITC phosphopeptide, fluorescence polarization; Potency, µM, without a hit: max response, negative = inhibition, hits mostly inhibitors; 360,000 tested, 2.8% active; AID 720504; further: series mostly up to about 57 µM; nearly all actives have a fitted effect of over 65% in size
TDP1 cell noCPT: qHTS for Inhibitors of human tyrosyl-DNA phosphodiesterase 1 (TDP1): qHTS in cells in absence of CPT; DT40 Tdp1-/- hTDP1 cells, no CPT, ATP luminescence, 48 h; Potency, µM (doses to about 46.2 µM), for the others: at the top dose activity change, negative = growth inhibition, usual class: inhibitors; 420,000 tested, 15% active; AID 686978, 2013; further: nearly all actives have a fitted effect of over 55% in size
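Growth kinetics read by CellTiter-Glo luminescence after ≥48 hr at 37 °C. Cells: DT40 Tdp1-/- stably carrying human TDP1, 400 per well, compound exposure in the absence of CPT (DMSO vehicle).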
* = called active by the depositor; ? = inconclusive; / = no result given; ! = a repeat was not active; [ ] = another dose, or the depositor's remark. The call rests on the fitted dose curve; in most records, active means well fitted curve in the direction sought with a large enough effect; inconclusive means small, poorly fitted or top-dose-only effect, or another doubt; inactive means no such curve, though single readings can be large; an effect the other way counts as inactive or inconclusive. On the % scale 0 is the no-effect control and ±100 the full control effect; potency means the concentration at half of the fitted maximal effect.

SMILES | DT40 TDP1 CPT | VDR inh | GCN5L2 inh | TDP1 block | PLK1 PBD block | TDP1 cell noCPT
c1ccc(-c2ccc(CN3Cc4ccccc4-n4nncc4C3)cc2)cc1 | 4.61µM* | / | / | / | -0.2% | 5.17µM*
O=C(COc1ccccc1)N1CCN(CCN2C(=O)c3cccc4cccc(c34)C2=O)CC1 | ? | -11.8% | -2.1% | 2.7% | 16.8µM* | ?
c1ccc2c(CCN3CCCCC3)c[nH]c2c1 | -13.7% | / | / | / | -29.1% | -0.1%
Cc1ccc(-c2nc(CN3C(=O)CN=C(c4ccccc4Cl)c4cc(Cl)ccc43)c(C)o2)cc1 | 16.4µM* | 0.6% | -4.6% | 5.7% | / | 14.6µM*
COc1ccc(N2CCN(c3ncnc4c3nc3n4CCCCC3)CC2)cc1 | ? | -17.7% | -2.8% | -1.2% | / | ?
COc1ccc(C(=O)C2CCCN(CCc3ccccc3)C2)cc1OC (stereo not given) | ? | / | / | / | 1.1% | 18.4µM*
O=C(O)Cc1ccc(OCCNC[C@H](O)c2ccccc2)cc1 | -16.7% | / | / | 2.1% | / | ?
CN(C)CCC=C1c2ccccc2CCc2ccccc21 | 23.7µM*! | -2.3% | -4.5% | 1.2% | -4.7% | 26.6µM*!
CCOc1ccc(S(=O)(=O)Nc2cccc(C(=O)N3CCN(c4ccccn4)CC3)c2)cc1 | 13µM* | / | / | / | 2.6% | 16.4µM*
CCOc1ccc(-c2nc3cc(NC(=O)COc4cccc(C)c4)ccc3o2)cc1 | 3.66µM* | -4.9% | -9.7% | 3.1%[12.3 µM] | / | 16.4µM*
CC(C)(C)n1cccc1/C=C1\C(=O)NC(=O)N(c2ccccc2)C1=O | 2.2% | 18.4% | -5.7% | -1.2% | 23.8µM* | -3.8%
NC(=O)Oc1ccc(Cc2ccccc2)cc1 | -25.1% | 0.7% | -6.5% | 1.7% | / | ?
Cc1nc2cc([N+](=O)[O-])ccc2c(=O)n1-c1cccc(Br)c1 | ? | -2.0% | / | / | -0.1% | 18.4µM*
N#Cc1ccc(C(=O)N2Cc3cnnn3-c3ccccc3C2C#N)cc1 (stereo not given) | 7.8% | 0.2% | / | / | -6.3% | 0.8%
CC[C@H](C)[C@H](NC(=O)[C@@H](N)Cc1ccc(O)cc1)C(=O)NCC(=O)N[C@@H](CO)C(=O)N[C@@H](CCCN=C(N)N)C(N)=O | / | 8.8% | 20.0% | 5.6% | / | /
C[C@]12CCC(=O)C[C@H]1CC[C@@H]1[C@@H]2CC[C@]2(C)[C@@H](O)CC[C@@H]12 | / | / | -0.7% | / | / | /
C/C(=N\Nc1ccccc1)c1c(O)n(Cc2ccccc2)c(=O)[nH]c1=O | 14.6µM* | -27.9% | -14.2% | 2.7% | -6.0% | ?
CCOC(=O)C1(CCOc2ccccc2)CCN(Cc2cccc(O)c2)CC1 | ? | -12.6% | 1.0% | / | -9.6% | ?
C/C=C1\C[C@H](C)[C@@](O)(CO)C(=O)OCC2=CCN3CC[C@@H](OC1=O)[C@@H]23 | / | -1.0% | -1.1%[21.4 µM] | -8.3%[56.1 µM] | / | /
O=[As]O[As]=O (stereo not given) | / | 6.8% | -19.8% | 2.1% | / | /
CN(Cc1ccccc1)C(=O)CN1CCCC1=O | 12.7% | 9.9% | -1.0% | / | -4.5% | -4.6%
CSc1ncc(/C=C2/C(=O)NC(=O)N(c3ccc(C(C)C)cc3)C2=O)cn1 | 3.4% | ? | -3.0% | 0.0% | 15µM* | -29.8%
O=C(CN1CCN(C(=O)COc2cccc(F)c2)CC1)Nc1ccc(Cl)c(C(F)(F)F)c1 | 20.6µM* | -5.5% | -3.5% | 2.1% | 0.5% | 5.17µM*
COC(=O)[C@@H]1[C@@H](O)[C@@]2(O)c3c(OC)cc(OC)cc3O[C@@]2(c2ccc(OC)cc2)[C@H]1c1ccccc1 | / | / | / | 6.9%[21 µM] | / | /
O=C(NCc1cccnc1)C1CCN(S(=O)(=O)c2cc([N+](=O)[O-])ccc2Cl)CC1 | ? | -2.5% | -2.4% | 0.0% | -6.6% | 18.4µM*
SMILES | DT40 TDP1 CPT | VDR inh | GCN5L2 inh | TDP1 block | PLK1 PBD block | TDP1 cell noCPT
O=C(c1ccccc1)c1ccc2nc(N3CCN(c4ccc(F)cc4)CC3)c3nncn3c2c1 | 7.31µM* | -5.2% | -11.6% | 2.1%[12.3 µM] | / | 8.2µM*
C[C@H](N)Cc1c[nH]c2ccc(O)cc12 | -7.3% | / | / | 11.5%[56.1 µM] | / | -26.0%
CCOC(=O)[C@]12Cc3ccc(C)cc3[C@H]1N(C1CCCCC1)C(=O)c1ccccc12 | 2.59µM* | / | / | / | 2.99µM* | 2.31µM*
CCOC(=O)C(O)(c1ccc(NC(=O)c2ccc(Cl)c(Cl)c2)cc1)C(F)(F)F (stereo not given) | ? | -20.5% | -8.9% | 6.8% | -2.1% | 16.4µM*
O=C(c1cc2cc(F)ccc2[nH]1)N1CCC2(CC1)OCCO2 | ? | -8.1% | -20.8% | 3.0% | -20.1% | ?
CNC[C@H](O)c1ccc(O)c(OC)c1 | / | 1.4% | 9.5%[21.4 µM] | 9.7%[21 µM] | / | /
COC(=O)C1=C(c2cccc(OCc3ccccc3)c2)C[C@@H]2CC[C@H]1N2C(=O)NCc1ccc(Cl)cc1 | ? | -10.6% | -8.4% | -0.5% | 1.0% | ?
COC(=O)C(C#N)C(c1cccnc1)c1c(C)[nH][nH]c1=O (stereo not given) | -7.7% | -1.7% | -4.3% | 12.0% | ? | -6.1%
COc1cc(/C=C2\C(=O)NC(=O)N(c3ccccc3)C2=O)cc(OC)c1O | -9.6% | 3.4% | -20.7% | -4.7% | ? | 5.9%
CN(C)CCNC(=O)c1cccn(Cc2cccc(C(F)(F)F)c2)c1=O | 23.1µM* | ? | 0.4% | 0.0% | 18.9µM* | ?
COc1ccc(Nc2c(-c3cc(Br)ccc3O)nc3ncccn23)cc1OC | 18.4µM* | -3.2% | -13.4% | 4.3%[12.3 µM] | / | 23.1µM*
CC1CCC(C(C)C)C(OC(=O)Cn2c(COc3ccccc3)[n+](C)c3ccccc32)C1 (stereo not given) | 0.581µM* | -3.0% | 15.3% | / | 4.3% | 1.03µM*
Cc1cc(N2CCCC2)ccc1C=C(C#N)C#N | -11.9% | ? | -7.9% | 5.3% | ? | -17.4%
C/C=C(/C)C(=O)O[C@H]1C(C)=C2[C@H]([C@@H]1OC(=O)CCCCCCC)[C@@](C)(OC(C)=O)C[C@H](OC(=O)CCC)[C@@]1(O)[C@H]2OC(=O)[C@@]1(C)O | ? | 10.3% | -23.5% | 15.8% | / | -8.2%[21.1 µM]
CCS(=O)(=O)NCc1nnc2n1-c1ccc(Cl)cc1C(c1ccccc1)=NC2 | -2.4% | -3.2% | -3.0% | 0.0% | 1.7% | -7.2%
CCc1cc2c(=O)n(C(C)C(=O)OC3CCCCC3)cnc2s1 (stereo not given) | ? | -2.8% | 1.5% | 2.3% | -1.4% | ?
O=NN(CCO)CCO | / | / | / | 17.2% | / | /
